Experimental data as given in PubChem BioAssay (NCATS).
Inconclusive results are not listed. Activity calls are given as the source filed them. Calls come from the whole dose curve; as a rule, active = well fitted curve in the direction sought with a large enough effect; inconclusive = small, poorly fitted or top-dose-only effect, or another doubt; inactive = no such curve, though single readings can be large; an effect the other way counts as inactive or inconclusive.

Columns and labels:
[1] = Quantitative High-Throughput drug screen in 47 multiple myeloma cell lines against the NCATS MIPE library collection: Karpas25_ECACC cell viability assay (AID 1918968; note: nearly all actives have a fitted effect of over 35% in size)
Outline: (§1)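 Myeloma cell lines, 500 cells per well, exposed to MIPE 4.0 library compounds for 48 h at 37C, 5% CO2. Viability from ATP by CellTiter-Glo luminescence; normalised to DMSO (100%) and media-only (0%) wells.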

[2] = Quantitative High-Throughput drug screen in 47 multiple myeloma cell lines against the NCATS MIPE library collection: KMS27_JCRB cell viability assay (AID 1918970); details: KMS27 myeloma cells, CellTiter-Glo ATP viability, 48 h; viability (% of DMSO): at 45.8 µM (top of the series); note: nearly all actives have a fitted effect of over 30% in size
Outline: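 KMS27_JCRB myeloma cells, 500 per well, exposed 48 h at 37 C, 5% CO2 to MIPE 4.0 compounds. Viability from ATP by CellTiter-Glo luminescence, normalized to DMSO (100%) and medium-only (0%) wells.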

[3] = Quantitative High-Throughput drug screen in 47 multiple myeloma cell lines against the NCATS MIPE library collection: KMS12BM_JCRB cell viability assay (AID 1918971); note: nearly all actives have a fitted effect of over 35% in size
Outline: (§2)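 Inhibition of cell viability is measured here. Each line was plated at 500 cells per well, treated with MIPE 4.0 drugs, kept 48 hours at 37C, then assayed for ATP content by CellTiter-Glo luminescence.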

[4] = Quantitative High-Throughput drug screen in 47 multiple myeloma cell lines against the NCATS MIPE library collection: KMS12PE_JCRB cell viability assay (AID 1918972); note: nearly all actives have a fitted effect of over 30% in size
Outline: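 qHTS of the MIPE 4.0 collection: 500 myeloma cells/well, 48 h drug exposure at 37C in 5% CO2, then CellTiter-Glo for 5 min at room temperature before luminescence reading.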

[5] = Quantitative High-Throughput drug screen in 47 multiple myeloma cell lines against the NCATS MIPE library collection: KMS20_JCRB cell viability assay (AID 1918973); note: nearly all actives have a fitted effect of over 45% in size
Outline: as §1

[6] = Quantitative High-Throughput drug screen in 47 multiple myeloma cell lines against the NCATS MIPE library collection: KMS26_JCRB cell viability assay (AID 1918975); note: nearly all actives have a fitted effect of over 45% in size
Outline: as §2

[7] = Quantitative High-Throughput drug screen in 47 multiple myeloma cell lines against the NCATS MIPE library collection: MMM1_PLB cell viability assay (AID 1918976); note: nearly all actives have a fitted effect of over 35% in size
Outline: (§3)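 Viability after 48 h drug exposure was measured as ATP-dependent luminescence. Cells, 500 per well, sat at 37 °C under 5% CO2; DMSO wells set 100%, media-only wells 0%.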

[8] = Quantitative High-Throughput drug screen in 47 multiple myeloma cell lines against the NCATS MIPE library collection: MOLP8_DSMZ cell viability assay (AID 1918977); note: nearly all actives have a fitted effect of over 45% in size
Outline: as §3

[9] = Quantitative High-Throughput drug screen in 47 multiple myeloma cell lines against the NCATS MIPE library collection: NCIH929_DSMZ cell viability assay (AID 1918978); note: nearly all actives have a fitted effect of over 35% in size
Outline: as §3

[10] = Quantitative High-Throughput drug screen in 47 multiple myeloma cell lines against the NCATS MIPE library collection: KMS21BM_JCRB cell viability assay (AID 1918974); details: ATP luminescence, 48 h; viability: at 45.8 µM (top of the series)
Outline: as §1
Potency is the fitted concentration of half-maximal effect.

| SMILES | Potency [1] | Potency [2] | Potency [3] | Potency [4] | Potency [5] | Potency [6] | Potency [7] | Potency [8] | Potency [9] | Potency [10] |
| --- | --- | --- | --- | --- | --- | --- | --- | --- | --- | --- |
| COc1cc(CCc2cc(NC(=O)c3ccc(N4C[C@@H](C)N[C@@H](C)C4)cc3)n[nH]2)cc(OC)c1 | 16.6 µM (active) | 18.7 µM (active) | 11.8 µM (active) | 16.6 µM (active) | 4.69 µM (active) | 20.9 µM (active) | 16.6 µM (active) | 18.7 µM (active) | 10.5 µM (active) |  |
| CC(C)(N)c1ccc(-c2nc3ccccc3nc2-c2ccccc2)cc1 | 16.6 µM (active) | 18.7 µM (active) | 26.4 µM (active) | 7.43 µM (active) | 4.18 µM (active) | 26.4 µM (active) | 18.7 µM (active) |  | 4.69 µM (active) | 5.26 µM (active) |
| FC(F)(F)c1ccc(Nc2nc3ccc(Oc4ccnc(-c5ncc(C(F)(F)F)[nH]5)c4)cc3[nH]2)cc1 | 20.9 µM (active) | 23.5 µM (active) | 18.7 µM (active) | 14.8 µM (active) |  |  |  |  |  |  |
| CC(C)N1[N]C(=C2C=c3cc(O)ccc3=N2)c2c(N)ncnc21 | 0.235 µM (active) | 0.209 µM (active) | 0.166 µM (active) | 2.35 µM (active) | 0.743 µM (active) |  | 0.0833 µM (active) | 0.0833 µM (active) | 0.059 µM (active) | 2.09 µM (active) |
| CCNC(=O)c1cc2c(-c3cc(OCCN4CCCC4)c(Cl)cc3Cl)nc(N)nc2s1 | 0.833 µM (active) | 1.18 µM (active) | 1.48 µM (active) | 0.418 µM (active) | 1.66 µM (active) | 2.35 µM (active) | 2.96 µM (active) | 0.743 µM (active) | 0.935 µM (active) |  |
| Oc1ccc(-c2ccc(-c3cc(Nc4cccc(CNC5CC5)c4)n[nH]3)cc2)c(O)c1 | 1.05 µM (active) | 0.743 µM (active) | 2.64 µM (active) | 1.05 µM (active) | 1.32 µM (active) | 3.32 µM (active) | 2.35 µM (active) | 2.09 µM (active) | 1.18 µM (active) | 0.59 µM (active) |
| CN1CCCN(C(=O)c2cccc(-c3ccc(C=C4C(=O)Nc5ccc(Cl)cc54)o3)c2)CC1 | 8.33 µM (active) | 3.32 µM (active) | 23.5 µM (active) | 7.43 µM (active) | 4.69 µM (active) | 18.7 µM (active) | 8.33 µM (active) | 4.18 µM (active) | 20.9 µM (active) | 7.43 µM (active) |
| COc1cc(OC)c(C=CS(=O)(=O)Cc2ccc(OC)c(NCC(=O)O)c2)c(OC)c1 | 0.332 µM (active) | 0.0743 µM (active) | 0.418 µM (active) | 0.105 µM (active) | 1.18 µM (active) | 1.32 µM (active) | 0.743 µM (active) | 2.09 µM (active) | 2.64 µM (active) | 0.0833 µM (active) |
| C[C@]12C=CC(=O)N[C@@H]1CC[C@H]1[C@H]3CC[C@@H](C(=O)Nc4cc(C(F)(F)F)ccc4C(F)(F)F)[C@@]3(C)CC[C@@H]12 | 11.8 µM (active) | inactive | 20.9 µM (active) | inactive |  |  |  |  |  |  |
| COc1cccc2c1C(=O)c1c(O)c3c(c(O)c1C2=O)C[C@@](O)(C(=O)CO)C[C@@H]3O[C@H]1C[C@H](N)[C@@H](O)[C@H](C)O1 | 0.418 µM (active) | 0.935 µM (active) | 0.469 µM (active) | 2.35 µM (active) | 0.166 µM (active) | 1.48 µM (active) | 0.469 µM (active) | 0.372 µM (active) | 0.235 µM (active) |  |
| NC(=NCCCCCCN=C(N)N=C(N)Nc1ccc(Cl)cc1)N=C(N)Nc1ccc(Cl)cc1 | 2.96 µM (active) | 16.6 µM (active) | 9.35 µM (active) | 16.6 µM (active) | 3.32 µM (active) | 16.6 µM (active) | 20.9 µM (active) | 8.33 µM (active) | 3.32 µM (active) | 7.43 µM (active) |
| COc1cc([C@@H]2c3cc4c(cc3[C@H](O)[C@H]3COC(=O)[C@@H]23)OCO4)cc(OC)c1OC | 0.187 µM (active) | 0.0526 µM (active) | 0.148 µM (active) | 0.118 µM (active) | 1.32 µM (active) | 0.372 µM (active) | 0.469 µM (active) | 0.469 µM (active) | 0.59 µM (active) |  |
| C=CC(=O)Nc1cccc(Nc2nc(NC3CCC(N(C)C)CC3)nc3c2ncn3C(C)C)c1 (configuration not stated) | 0.0296 µM (active) | 0.0105 µM (active) | 0.469 µM (active) | 0.0118 µM (active) | 0.0935 µM (active) | 0.235 µM (active) | 1.05 µM (active) | 0.166 µM (active) | 0.0372 µM (active) | 0.0166 µM (active) |
